# Measured values: the supplement of paper PMC6522484
# ± gives the standard deviation of the averaged measurements.
# How the values were obtained:
# [1] = tested on: DLD1; assay: cell viability (CellTiter-Glo) relative to plate median (fraction of plate median); higher = more viable cells; conditions: 10 µM, treatment time 24 h
# In short: (§1)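 Values are the mean of two independent replicates of luminescence normalised to the plate median with webcellHTS2, using the additive method without log transformation. They come from colorectal cancer cell lines stably transduced with lentiviral TCF/Wnt firefly luciferase reporters (7TFP or TCF4/Wnt), seeded in 384-well plates. After 24 h the cells got kinase inhibitor library compounds at a final 10 µM for 24 h, and parallel plates were read for firefly luciferase or CellTiterGlo on a Tecan F500.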
# [2] = tested on: HCT116; assay: as above; conditions: 10 µM; treatment time 24 h; reporter: TCF4/Wnt
# In short: as §1
# [3] = tested on: SW480; assay: as above; conditions: 10 µM; treatment time 24 h; reporter: 7TFP
# In short: as §1
# [4] = tested on: DLD1; assay: TCF/Wnt firefly luciferase reporter signal relative to plate median (fraction of plate median); higher = higher Wnt reporter signal; conditions: 10 µM, treatment time 24 h
# In short: as §1
# [5] = tested on: HCT116; assay: as above; conditions: 10 µM; treatment time 24 h; reporter: TCF4/Wnt
# In short: as §1
# [6] = tested on: SW480; assay: as above; conditions: 10 µM; treatment time 24 h; reporter: 7TFP
# In short: as §1
SMILES,cell viability ([1]; reporter: 7TFP),cell viability ([1]; reporter: TCF4/Wnt),cell viability [2],cell viability [3],TCF/Wnt firefly luciferase reporter signal ([4]; reporter: 7TFP),TCF/Wnt firefly luciferase reporter signal ([4]; reporter: TCF4/Wnt),TCF/Wnt firefly luciferase reporter signal [5],TCF/Wnt firefly luciferase reporter signal [6]
Cc1nc(Nc2ncc(C(=O)Nc3c(C)cccc3Cl)s2)cc(N2CCN(CCO)CC2)n1,0.774 ± 0.11,0.898 ± 0.13,1.01 ± 0.035,1.06 ± 0.071,0.54 ± 0.063,0.487 ± 0.031,0.706 ± 0.078,0.615 ± 0.07
N#CC(=C(/N)Sc1ccccc1N)/C(C#N)=C(\N)Sc1ccccc1N,1.08 ± 0.064,1.003 ± 0.0099,0.938 ± 0.043,1.06 ± 0.05,1.73 ± 0.11,1.27 ± 0.064,0.95 ± 0.071,1.59 ± 0.16
Cc1cc(CN2CCN(c3c(Br)cnc4nc(-c5ccc(N6CCN(C)CC6)cc5)[nH]c34)CC2)no1,1.09 ± 0.23,1.01 ± 0.021,1.04 ± 0.014,1.08 ± 0.057,1.42 ± 0.15,1.49 ± 0.18,1.72 ± 0.46,1.34 ± 0.4
COc1cc(OC)c(/C=C/S(=O)(=O)Cc2ccc(OC)c(NCC(=O)O)c2)c(OC)c1,0.988 ± 0.074,1.01 ± 0.025,0.631 ± 0.14,1.04,0.726 ± 0.011,0.772 ± 0.0014,0.198 ± 0.013,0.694 ± 0.069
CC[C@@H]1C(=O)N(C)c2cnc(Nc3ccc(C(=O)N[C@H]4CC[C@H](N5CCN(CC6CC6)CC5)CC4)cc3OC)nc2N1C(C)C [BI6727 (Volasertib)],0.744 ± 0.32,0.894 ± 0.071,0.554 ± 0.18,0.995 ± 0.16,1.68 ± 0.18,1.98 ± 0.49,0.866 ± 0.0085,1.39 ± 0.27
CNC(=O)c1cc(Oc2ccc(NC(=O)Nc3cc(C(C)(C)C)nn3-c3ccc4ncccc4c3)c(F)c2)ccn1 [DCC-2036 (Rebastinib)],1.1 ± 0.13,1.265 ± 0.0071,0.985 ± 0.035,1.08 ± 0.099,0.817 ± 0.021,0.755 ± 0.047,0.895 ± 0.2,0.746 ± 0.06
Cc1ccc(NC(=O)c2cccc(C(C)(C)C#N)c2)cc1Nc1ccc2ncn(C)c(=O)c2c1,1.21 ± 0.05,1.08,0.955 ± 0.044,1.18 ± 0.028,1.04 ± 0.33,0.843 ± 0.048,1.2 ± 0.3,1.43 ± 0.12
CC(C)(C)c1cc(/C=C(\C#N)C(N)=S)cc(C(C)(C)C)c1O [Tyrphostin AG 879 (AG 879)],0.851 ± 0.1,0.911 ± 0.098,0.979 ± 0.1,0.844 ± 0.018,0.707 ± 0.12,1.04 ± 0.042,0.791 ± 0.12,0.878 ± 0.041
C[C@@H](N)[C@H]1CC[C@H](C(=O)Nc2ccncc2)CC1,1.03 ± 0.05,1.03 ± 0.05,1.09 ± 0.021,1.045 ± 0.0071,1.22 ± 0.092,1.32 ± 0.057,1.53 ± 0.064,1.18 ± 0.057
CS(=O)(=O)N1CCN(Cc2cc3nc(-c4cccc5[nH]ncc45)nc(N4CCOCC4)c3s2)CC1,0.998 ± 0.19,1.03 ± 0.05,1.08 ± 0.021,1 ± 0.035,0.93 ± 0.14,0.947 ± 0.16,1.16 ± 0.057,1.04 ± 0.075
CC(C)n1nc(-c2cc3cc(O)ccc3[nH]2)c2c(N)ncnc21,0.86 ± 0.18,0.984 ± 0.037,0.698 ± 0.067,1.15 ± 0.085,0.557 ± 0.016,0.752 ± 0.0057,0.547 ± 0.061,0.636 ± 0.26
COc1cc2ncnc(Nc3cccc(Br)c3)c2cc1OC,1.15 ± 0.15,1.07 ± 0.064,1.06 ± 0.086,1.03 ± 0.071,0.631 ± 0.37,0.58 ± 0.13,0.911 ± 0.11,0.838 ± 0.09
CCn1nnc2c(N3CCOCC3)nc(-c3ccc(NC(=O)Nc4ccc(C(=O)N5CCN(C)CC5)cc4)cc3)nc21,1.21 ± 0.16,1.09 ± 0.092,0.683 ± 0.11,1.14 ± 0.028,0.633 ± 0.025,1.19 ± 0.042,0.59 ± 0.19,0.821 ± 0.054
CCn1c(-c2nonc2N)nc2c(C#CC(C)(C)O)ncc(OC[C@H]3CCCNC3)c21,0.909 ± 0.074,0.954 ± 0.065,0.805 ± 0.0057,1.04 ± 0.05,1.05 ± 0.55,1.22 ± 0.26,1.65 ± 0.41,1.39 ± 0.23
Cn1cc(C2=C(c3ccc(Cl)cc3Cl)C(=O)NC2=O)c2ccccc21,1.05 ± 0.18,0.952 ± 0.058,1.01 ± 0.088,0.993 ± 0.067,1.4 ± 0.057,1.35 ± 0.43,1.56 ± 0.61,1.35 ± 0.16
O=c1cc(N2CCOCC2)oc2c(-c3ccccc3)cccc12,1 ± 0.092,1.065 ± 0.0071,1.11 ± 0.021,0.963 ± 0.033,1.11 ± 0.078,1.15 ± 0.21,1.62 ± 0.3,1.15 ± 0.05
